Screening data: PubChem BioAssay, Milwaukee Institute for Drug Discovery
In the library only some 7.6% were active in any assay of this set; here they are far more common.
NS3h inh CB: hepatitis C NS3 helicase inhibition, primary screen; NS3h Cy5-dT15 DNA binding, fluorescence polarization; inhibition, % at 100 µM; 16,000 compounds, 1.6% hits; AID 687043;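 active means inhibition above the average over every tested compound plus 3 SD, cut at about 40% in these data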
Cy5 interf NS3h: Cy5 fluorescence interference, HCV helicase counter-screen. Cy5-dT15 DNA with NS3h; actives lie on both sides; signal over control mean, under 1 quenches. fluorescence interference ratio at 100 µM. 16,000 compounds, 6% hits. AID 720488;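 active means compound fluorescence over control fluorescence at most 0.8, a quencher, or at least a set upper limit, an enhancer; inactive means ratio between 0.8 and the set upper limit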
NS3h confirm: confirmation of hepatitis C virus NS3 helicase inhibitors; shares compounds with NS3h inh CB; inhibition, % at 100 µM; NS3h binding to Cy5-dT15 DNA, fluorescence polarization; 240 compounds, 20% hits;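 active means percent inhibition of 50% or more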
SSB FP counter: disrupts E. coli SSB binding to DNA in counter-screen; E. coli SSB binding Cy5-dT15, fluorescence polarization; AID 720486; shares compounds with NS3h inh CB; 240 compounds, 40% hits; inhibition, % at 100 µM;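 active means inhibition of at least 50%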;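 further: displacers lower Cy5 polarization so higher inhibition means more SSB displaced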
Target sequence (P0AGE0 whole entry, looked up): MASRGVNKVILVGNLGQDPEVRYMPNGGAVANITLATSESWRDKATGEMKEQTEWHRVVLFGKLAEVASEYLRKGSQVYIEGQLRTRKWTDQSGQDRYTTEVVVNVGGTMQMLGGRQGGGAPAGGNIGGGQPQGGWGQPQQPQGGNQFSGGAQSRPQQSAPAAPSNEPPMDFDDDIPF
Cy5 SSB interf: enhances or quenches Cy5-DNA fluorescence with E. coli SSB; shares compounds with NS3h inh CB; Cy5-dT15/E. coli SSB fluorescence interference; actives lie on both sides; fluorescence interference ratio at 100 µM; 240 compounds, 8% hits;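 active means fluorescence interference ratio at or above 1.2, signal boosting, or at or below 0.8, signal quenching; inactive means ratio between 0.8 and 1.2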;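 further: ratio of compound well signal to mean negative control signal so 1 means no effect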
Cy5 fluor confirm: confirmation counter-screen for HCV NS3 helicase inhibitors: fluorescence interference. shares compounds with NS3h inh CB. Cy5-dT15 DNA/NS3h fluorescence interference counterscreen. fluorescence interference ratio at 100 µM, hits read low. 240 compounds, 44% hits. AID 720489;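 active means fluorescence interference ratio at or below 0.8 quencher or at or above a set limitenhancer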;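 further: ratio of compound fluorescence to mean of negative controls so 1 means no interference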
The depositor's hits bear a star.

Screening CC(=O)Nc1ccc(N2C(=O)/C(=C/c3ccc([N+](=O)[O-])cc3)C=C2c2ccccc2)cc1 returned NS3h inh CB 37.3, Cy5 interf NS3h 1.38*, NS3h confirm 11.8, SSB FP counter 35.7, Cy5 SSB interf 1.11 and Cy5 fluor confirm 0.991.
Screening CCOc1ccc(C(=O)Nc2cc(OC)ccc2OC)cc1[N+](=O)[O-] returned NS3h inh CB 88.8*, Cy5 interf NS3h 1.14, NS3h confirm 16.1, SSB FP counter 12.6, Cy5 SSB interf 0.93 and Cy5 fluor confirm 0.937.
For Cc1ccc(N2C(=O)NC(=O)/C(=C\c3ccc(-c4ccc(C)c([N+](=O)[O-])c4)o3)C2=O)cc1 the results were NS3h inh CB 60.9*, Cy5 interf NS3h 1.13, NS3h confirm 2.3, SSB FP counter 23.5, Cy5 SSB interf 0.961 and Cy5 fluor confirm 0.895.
CN1C=C(C(F)(F)F)C=C/C1=C(/C#N)c1nc2ccccc2s1 was read as NS3h inh CB 39.5, Cy5 interf NS3h 1.13, NS3h confirm 0.2, SSB FP counter 9.0, Cy5 SSB interf 0.905 and Cy5 fluor confirm 0.711*.
For Cc1ccc(NC(=O)C(=O)C=C(O)c2ccc(Br)cc2)cc1 the results were NS3h inh CB -1.3 and Cy5 interf NS3h 0.969.
Screening O=[N+]([O-])c1ccc(CN2CCN(Cc3ccco3)CC2)cc1 returned NS3h inh CB -2.9 and Cy5 interf NS3h 0.994.
`CCc1ccccc1NC(=O)C(CC)c1ccccc1` (stereo not drawn) gave NS3h inh CB 11.8 and Cy5 interf NS3h 1.03.
O=C1NC(=O)N(c2ccccc2Cl)C(=O)/C1=C\C=C\c1ccco1 was read as NS3h inh CB 61.5*, Cy5 interf NS3h 1.21*, NS3h confirm 51.0*, SSB FP counter 96.4*, Cy5 SSB interf 1.24* and Cy5 fluor confirm 0.927.
`O=C1C=C(Nc2ccccc2)C(=O)N1c1ccccc1Cl` gave NS3h inh CB 11.1 and Cy5 interf NS3h 1.02.
Screening O=C(Nc1ccccc1)C(=O)Nc1ccc(F)cc1 returned NS3h inh CB 7.6 and Cy5 interf NS3h 0.96.
For Cc1cc(C)c(NC(=S)NC(NC(=O)c2ccc(Br)cc2)C(Cl)(Cl)Cl)c(C)c1 (stereo not drawn) the results were NS3h inh CB 12.8 and Cy5 interf NS3h 1.05.
C=CCN1C(=O)NC(=O)/C(=C/C=C/c2ccco2)C1=O was read as NS3h inh CB 78.2*, Cy5 interf NS3h 1.32*, NS3h confirm 45.7, SSB FP counter 40.5, Cy5 SSB interf 1.07 and Cy5 fluor confirm 0.763*.
For Cc1cc(C)c([N+](=O)[O-])cc1-c1ccc(/C=c2\sc3nc4ccccc4n3c2=O)o1 the results were NS3h inh CB 120.8*, Cy5 interf NS3h 1.56*, NS3h confirm 14.0, SSB FP counter 32.0, Cy5 SSB interf 0.933 and Cy5 fluor confirm 0.828.
Screening O=C(COc1ccc([N+](=O)[O-])cc1)Nc1ccc2oc(-c3ccccc3F)nc2c1 returned NS3h inh CB 2.2 and Cy5 interf NS3h 1.04.
Cc1ccc(C(=O)Nc2ccccc2C(=O)NC(Cc2c[nH]c3ccccc23)C(=O)O)cc1 (stereo not drawn) was read as NS3h inh CB 16.6 and Cy5 interf NS3h 0.983.
Screening O=c1/c(=C/c2ccc(-c3ccccc3Cl)o2)sc2nc3ccccc3n12 returned NS3h inh CB 6.8 and Cy5 interf NS3h 1.03.
For CCOC(=O)C1=C(C)NC(=O)NC1c1ccc(OC)cc1OC (stereo not drawn) the results were NS3h inh CB 1.3 and Cy5 interf NS3h 0.964.
Screening O=C(Cc1ccccc1)N1N=C(c2ccc(Cl)cc2)CC1(O)C(F)(F)F (stereo not drawn) returned NS3h inh CB 7.8 and Cy5 interf NS3h 0.972.
Screening COCCNC(=O)C(=O)NCc1ccc(C)cc1 returned NS3h inh CB 5.2 and Cy5 interf NS3h 0.948.
For CC(=O)Oc1ccccc1/C=C1\C=C(c2ccc(Br)cc2)OC1=O the results were NS3h inh CB -2.4 and Cy5 interf NS3h 0.83.
`CC(C)COc1ccc(C(=O)Nc2ccc(Br)cc2)cc1` gave NS3h inh CB -1.9 and Cy5 interf NS3h 1.11.
CC1=C(C(=O)OCCc2ccccc2)C(c2ccsc2)C2=C(CCCC2=O)N1 (stereo not drawn) was read as NS3h inh CB 17.4 and Cy5 interf NS3h 1.
Screening O=C(Nc1ccccc1Br)C1CN(S(=O)(=O)c2ccccc2)CCN1S(=O)(=O)c1ccccc1 (stereo not drawn) returned NS3h inh CB -1.3 and Cy5 interf NS3h 1.09.
For C=CCN1C(=O)/C(=C\c2cc(C)n(-c3ccc([N+](=O)[O-])cc3)c2C)SC1=S the results were NS3h inh CB -10.7 and Cy5 interf NS3h 1.02.
For Cc1ccc(C=C2C(=O)NC(=S)N(c3ccccc3Cl)C2=O)o1 the results were NS3h inh CB 60.2*, Cy5 interf NS3h 0.959, NS3h confirm 30.9, SSB FP counter 78.2*, Cy5 SSB interf 1.02 and Cy5 fluor confirm 0.794*.
`Cc1cc(OCC(=O)Nc2cc(Cl)ccc2C)ccc1Cl` gave NS3h inh CB 2.2 and Cy5 interf NS3h 1.04.
`CC(=O)Nc1ccccc1NC(=O)COc1ccccc1C` gave NS3h inh CB -17.6 and Cy5 interf NS3h 1.05.
For O=C(NC(=S)Nc1ccc(I)cc1)c1ccco1 the results were NS3h inh CB -5.5 and Cy5 interf NS3h 0.957.
`COc1ccc(CCNC(=O)COc2cccc3ccccc23)cc1` gave NS3h inh CB 11.9 and Cy5 interf NS3h 1.01.
`O=C1C(Cl)=CC(=NS(=O)(=O)c2ccc(Cl)cc2)C(Cl)=C1Cl` gave NS3h inh CB 84.6*, Cy5 interf NS3h 0.982, NS3h confirm 55.2*, SSB FP counter 80.6*, Cy5 SSB interf 0.769* and Cy5 fluor confirm 0.824.
`Cc1cc2nc(-c3cc(NC(=O)COc4ccc([N+](=O)[O-])cc4)ccc3O)oc2cc1C` gave NS3h inh CB 10.9 and Cy5 interf NS3h 1.09.
Screening COc1cc(C=C2C(=O)NC(=O)NC2=O)cc([N+](=O)[O-])c1O returned NS3h inh CB 47.8*, Cy5 interf NS3h 0.89, NS3h confirm 34.1, SSB FP counter 60.0*, Cy5 SSB interf 0.886 and Cy5 fluor confirm 0.946.
Screening CN1C(=O)C(=Cc2c(Cl)cccc2Cl)C(=O)N(C)C1=O returned NS3h inh CB 42.4*, Cy5 interf NS3h 0.988, NS3h confirm 30.9, SSB FP counter 16.3, Cy5 SSB interf 0.97 and Cy5 fluor confirm 0.898.
For O=C(CSCc1ccc(F)cc1)Nc1ccccc1 the results were NS3h inh CB 7.1 and Cy5 interf NS3h 0.933.
Screening COc1ccc(/C=C2\C(=O)NC(=O)N(c3ccc(C)cc3)C2=O)c(C)c1 returned NS3h inh CB 5.9 and Cy5 interf NS3h 1.03.
Screening COc1cc(C=C2C(=O)NC(=O)NC2=O)cc(Br)c1OCc1ccc([N+](=O)[O-])cc1 returned NS3h inh CB 73.4*, Cy5 interf NS3h 0.729*, NS3h confirm 19.3, SSB FP counter 44.2, Cy5 SSB interf 0.855 and Cy5 fluor confirm 0.581*.
